# In PubChem BioAssay AID1443 (Sanford-Burnham Center for Chemical Genomics, 2008):
# The whole screen tested about 220,000 compounds, of which about 880 (0.4%) were called active. For the sample, actives were picked, then their nearest neighbours and some compounds at random. A number with no mark means an inactive call.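 Rule for the calls: active = cell killing above 50% in the first pass at 4 µM, then a duplicate retest at 5 µM averaging 50% or more; inactive = the rest.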
# Assay: compounds killing PPC-1 cancer cells with TRAIL present, primary screen, TRAIL potentiator project, ATPLite luminescence, uHTS (AID 1443);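 note: plate controls were cells with TRAIL plus DMSO for no effect and medium-only wells lacking cells for full effect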
# Details: PPC-1 cells + TRAIL, ATPLite viability luminescence, hits give high values; at 4 µM unless noted
row,SMILES,cell killing (% activity)
1,Cc1nc(-c2ccc(Cl)cc2)sc1C(=O)NN,59.4% [at 5 µM] (active)
2,Cc1noc(/C=C/c2ccco2)c1S(=O)(=O)N1CCC(C(=O)Nc2ccc(Cl)cn2)CC1,24.3%
3,COc1ccc(C(=O)Nc2ccccc2C(=O)N/N=C/c2ccccc2OC)cc1,28.7%
4,O=C(c1ccc(F)cc1)n1c(=S)nc2ccccn21,81.3% [at 5 µM] (active)
5,CC(CNC(=O)c1ccc(N)cc1)NC(=O)c1ccc(N)cc1 (stereo unspecified),15.7%
6,O=C(OCC1O[C@@H](OC(=O)c2cc(O)c(O)c(O)c2)[C@@H](OC(=O)c2cc(O)c(O)c(O)c2)[C@@H](OC(=O)c2cc(O)c(O)c(O)c2)[C@@H]1OC(=O)c1cc(O)c(O)c(O)c1)c1cc(O)c(O)c(O)c1 (stereo partly specified),-9.9%
7,Cc1ccc(NS(=O)(=O)c2ccc(N/N=C/c3ccccc3OCC(=O)O)c([N+](=O)[O-])c2)c(C)c1,-2.4%
8,Clc1cccc(-c2nc(NCC3CCCO3)c3ccccc3n2)c1 (stereo unspecified),-5.4%
9,O=C(Oc1ccccc1)c1ccc2nccnc2c1,25.8%
10,Cc1sc2nc(COC(=O)C(NC(=O)c3ccc(Cl)cc3Cl)C(C)C)[nH]c(=O)c2c1C (stereo unspecified),2.9%
11,O=S(=O)(Nc1ccc(OC(F)(F)F)cc1)c1cccc2nonc12,7.3%
12,COc1ccc(-c2nc(-c3ccccc3)no2)c(OC)c1,68% [at 5 µM] (active)
13,OCCCNc1nccc(-c2cc(Nc3cccc(Cl)c3)ncn2)n1,80.9% (active)
14,Cc1cc(C)c2nc(NC(=O)c3ccc4c(c3)OCO4)sc2c1,4.5%
15,COc1ccc(Cl)cc1NC(=O)Cn1nc(-c2ccc(C)cc2)n(C)c1=S,14.2%
16,COc1ccc(C2=Nc3cc(C)ccc3OC2)cc1,52.1% (active)
17,COc1cc(/C=N/Nc2nn3cnnc3c3ccccc23)cc(OC)c1OC,58.2% (active)
18,O=C(O)/C(=C/c1cccnc1)NC(=O)c1ccccc1,9%
19,CC(C)C(C)(C#N)NC(=O)CSc1nc2scc(-c3ccccc3)c2c(=O)[nH]1 (stereo unspecified),22.3%
20,c1ccc(-c2cn3cccnc3n2)cc1,13.7%
21,N#CCc1ccc(OC(=O)c2cccnc2)cc1,0.5%
22,Oc1ccc(-c2[nH]ncc2-c2nc3ccccc3s2)c(O)c1,14.3%
23,Cc1c(C2=CCN(S(=O)(=O)c3ccc(Cl)cc3)CC2)c2ccccc2n1C,31.7%
24,Cc1ccc(/C=N/NC(=O)CSc2ccccn2)o1,28%

row,SMILES,cell killing (% activity)
1,Cc1ccc(-c2cn3cc(C)ccc3n2)cc1,86.4% [at 5 µM] (active)
2,Cn1c(CC2Sc3ccccc3NC2=O)nnc1SCC(=O)c1ccc(Cl)cc1 (stereo unspecified),5.2%
3,Cc1ccsc1/C=N/Nc1ccc(Cl)nn1,-6.9%
4,CCn1cc(CN2CCCC(CNS(=O)(=O)Cc3ccccc3)C2)cn1 (stereo unspecified),14.8%
5,Cc1ccccc1NC(=S)N(CCCN1CCOCC1)Cc1cccs1,8.5%
6,CCOc1cc(NC(=O)c2ccccn2)c(OCC)cc1NC(=O)c1ccc(OC)cc1,6.2%
7,COC(=O)C(=Nc1ccccc1)/C(C(=O)C(=O)N(C)c1ccccc1)=C(\O)c1ccc(Cl)cc1,-15.5%
8,COc1ccc(C(=O)ON=C2c3ccccc3-c3ccccc32)cc1OC,8.6%
9,CC1(C)N=C(c2ccccn2)C(C)(C)N1O,22.7%
10,O=C(N/N=C/C=C/c1ccco1)c1cccs1,24.4%
11,CCN(CC(=O)Nc1ccc(S(=O)(=O)N2CCCC2)cc1)CC(=O)Nc1cccc(OC)c1,6.9%
12,Cc1nc2cc(NC(=O)Nc3cccc(F)c3)ccc2n1C,54.1% [at 5 µM] (active)
13,S=c1[nH]nc(-c2ccco2)n1/N=C/c1ccccc1,8%
14,CC(C)n1cnc2c(Nc3cccc(Cl)c3)nc(N(CCO)CCCO)nc21,8.8%
15,O=C(COC(=O)Cc1ccc(Br)cc1)Nc1c(F)c(F)c(F)c(F)c1F,17%
16,Cc1nc2cc(NC(=O)NC3CC3)ccc2n1C,14.9%
17,Cc1ccc(NC(=O)CCC(=O)N/N=C/c2ccco2)c(C)c1,5.1%
18,COc1ccc(-c2cn3cccnc3n2)cc1,13.9%
19,COCCNC(=O)/C(C#N)=C/c1cccc(OCc2ccccc2)c1,6.3%
20,COc1ccc(/C=N/Nc2nc3ccccc3o2)cc1OC,33%
21,CS(=O)(=O)Nc1cccc(-c2cn3ccccc3n2)c1,4.6%
22,Cc1cc(C)nc(NC(=O)/C=C/c2ccc(Cl)cc2)n1,-2.4%
23,Clc1ccc2nc(-c3ccccc3)nc(C(Cl)Cl)c2c1,79.2% [at 5 µM] (active)
24,O=[N+]([O-])c1ccc(N2CCN(S(=O)(=O)c3ccccc3)CC2)cc1N1CCc2ccccc2C1,8.9%

row,SMILES,cell killing (% activity)
1,Cc1ccc(C(=O)NNC2=Nc3cc([N+](=O)[O-])ccc3OC2)cc1,-2.5%
2,COc1ccc(-c2csc(Nc3ccccn3)n2)cc1,26.9%
3,CCN1CCC2(CC1)N=C(c1ccc(F)cc1)C(=S)N2C(=O)c1ccc(C)cc1,5.2%
4,CCOC(=O)N1CCN(CC(=O)Nc2cc(C)nn2-c2nc3ccccc3s2)CC1,-8.9%
5,Cc1cc(C2=NNC(=Nc3ccc(S(=O)(=O)N4CCOCC4)cc3)SC2)c(C)n1CC1CCCO1 (stereo unspecified),8.5%
6,NCCCC[C@@H]1NC(=O)[C@H](CCC(=O)O)NC(=O)c2cc([N+](=O)[O-])cc(I)c2NCC[C@@H](C(N)=O)NC1=O,-6.5%
7,NS(=O)(=O)c1cccnc1Nc1cccc(Cl)c1,23%
8,COc1ccc(C(=O)Nc2ccccc2C(=O)N/N=C/c2ccc(O)c(OC)c2)cc1,96.7% [at 5 µM] (active)
9,O=c1cnnc(Nc2ccccc2)[nH]1,30.6%
10,CC1(C)COC(c2cccn2Cc2ccccc2Cl)=N1,3.7%
11,CS(=O)(=O)N(CC(=O)N/N=C/c1ccccn1)c1ccc(Oc2ccccc2)cc1,2.8%
12,c1ccc(-c2nc(NCc3ccco3)c3ccccc3n2)cc1,6.1%
13,COCCn1c(C)cc(C2=NNC(=Nc3ccc(F)cc3)SC2)c1C,12.3%
14,Cn1nccc1NC(=O)CC(CC(=O)O)c1ccccc1 (stereo unspecified),5.7%
15,COc1cccc(CC(=O)Nc2ccc(-c3csc(C)n3)cc2)c1,2.3%
16,O=C(CSc1nnc(C2CC2)n1Cc1ccccc1)Nc1cccnc1Cl,9.8%
17,CC(=O)c1sc(NC(=O)c2cccc3ccccc23)nc1C,32%
18,CC(=O)c1cc(-c2ccccc2)n(CC(=O)NC2CCCCC2)c1C,6.9%
19,O=C(Nc1n[nH]c(C(F)(F)F)n1)c1cccs1,2.7%
20,CCCc1cc(=O)[nH]c(SCC(=O)N2CCN(S(=O)(=O)c3ccc(C)cc3C)CC2)n1,-8.7%
21,CCOC(=O)c1c(/N=C/C2C(=O)CC(C)(C)CC2=O)sc(C)c1C,14.1%
22,COc1ccc2cc(-c3[nH]ncc3CNCCn3nc(C)cc3C)ccc2c1,0.6%
23,Cc1ccc(-c2cc(C(=O)N/N=C/C=C/c3ccco3)c3ccccc3n2)cc1C,55.7% [at 5 µM] (active)
24,O=C(CCN1C(=O)C2C3C=CC(C3)C2C1=O)Oc1ccc2ccccc2c1 (stereo unspecified),9.1%

row,SMILES,cell killing (% activity)
1,Nc1ccccc1SC(C[N+](=O)[O-])c1ccccc1 (stereo unspecified),6.4%
2,O=C(Cn1c(=S)nc2ccccn21)N1CCc2ccccc2C1,-12%
3,O=c1oc(/C=C/c2ccccc2)nc2ccccc12,53% [at 5 µM] (active)
4,CCOc1ccc(CN2CCN(Cc3ccon3)CC2CCO)cc1 (stereo unspecified),8.1%
5,Cc1nc(-c2ccc(Cl)cc2)sc1C(=O)CBr,11.1%
6,Nn1c(SCC(=O)NC2CCCC2)nnc1-c1ccccc1F,2.5%
7,Cc1csc(SCC(=O)Nc2sccc2C#N)n1,10.6%
8,Cc1nonc1C(=O)N/N=C/c1ccc(O)cc1,-5.1%
9,O=C(Oc1ccc(-c2nc(-c3ccccn3)no2)cc1)c1ccccc1,54.2% [at 5 µM] (active)
10,COC(=O)[C@H](CC(C)C)NC(=O)N1CCCCC1C (stereo partly specified),8.6%
11,COc1ccc(/C(C)=N/N2CCOCC2)c(O)c1,-10.1%
12,COc1ccc(OC)c(NC(=O)N[C@H](Cc2ccccc2)C(=O)NN)c1,-4.7%
13,CCNC(=O)COC(=O)/C=C/c1c(C)nn(Cc2cccc(OC)c2)c1Cl,-7.2%
14,N#C/C(=C\C1=C(N2CCOCC2)C(=C\c2ccccc2)/CC1)C(=O)Nc1ccccc1F,3.4%
15,Fc1ccccc1Cc1ccc(Cl)nn1,22.4%
16,Cc1c(C(=O)c2cccc([N+](=O)[O-])c2)c2ccccn2c1CCC#N,33.6%
17,O=c1c2cc(-c3ccccc3)sc2nc2n1N=C(c1cccs1)CS2,30.8%
18,C=C(C)CNC(=S)Nc1ccc(S(=O)(=O)Nc2cnc3ccccc3n2)cc1,12.5%
19,COc1ccc(NC(=O)C2=NNC(=O)CC2)cc1S(=O)(=O)N1CCCCC1,2.4%
20,COC(C(=O)Nc1ccc(S(=O)(=O)Nc2ccc(C)c(C)c2)cc1)c1ccccc1 (stereo unspecified),19.1%
21,Cc1noc(C)c1S(=O)(=O)N(C)Cc1ccccc1,17.3%
22,O=C(CCS(=O)(=O)c1ccccc1Cl)Nc1ccc(S(=O)(=O)Nc2ncccn2)cc1,1.8%
23,O=C(Nc1ccc(S(=O)(=O)Nc2nccs2)cc1)c1cccc(S(=O)(=O)N2CCOCC2)c1,10.1%
24,CN(Cc1ccccc1)Cc1ccccc1F,10.6%
